Experimental data: PubChem BioAssay (NCI)
The panel holds about 83,000 compounds, 20% with a hit somewhere; the sample as a whole holds those more often.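 Single-concentration screen, 48 h exposure, 96-well plates. Endpoint: percent growth. Below 10 = active.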 Values without a mark were called inactive. The source made the active and inactive calls.

Test system: HL-60(TB) leukemia
Assay: NCI-60 one-dose screen, 48 h (100 = growth as untreated, 0 = no growth, -100 = all killed)
Details: 10 µM unless noted

SMILES	growth
Cc1c(C(N)=O)sc2nc(C)n(/N=c3\scc(-c4ccccc4)n3Cc3ccccc3)c(=O)c12	-35.8% (active)
C=C(C)[C@@H]1CC[C@]2(COC3CCCCO3)CC[C@]3(C)[C@H](CC[C@@H]4[C@@]5(C)C=C(C=O)C(=O)C(C)(C)[C@@H]5CC[C@]43C)[C@@H]12 (stereo not given in full)	-25.8% (active)
c1ccc(C(CC2=NCCCN2)c2ccccc2)cc1	71%
ClC1=C(Cl)C(Cl)=C(Cl)C1=Cc1ccc(Cl)cc1	-4.27% (active)
O=C(CNC(=O)c1cccc2ccccc12)Nc1ccccc1Oc1ccccc1	7.14% (active)
CSc1ccc2c(c1)N(CCC1CCCCN1C)c1ccccc1S2 (stereo not given)	86.1%
c1ccc(-c2n(Cc3ccc4ccccc4n3)cc[n+]2Cc2ccc3ccccc3c2)cc1	-54.3% (active)
C/C(=N/Nc1nc2ccccc2n1C)c1ccccn1	-19% (active)
COC(=O)[C@H](C)NC(=O)NC(=O)NC(=O)CI	-51% (active)
CSc1nc2ccccc2cc1/C=[N+](\[O-])c1ccccc1	-13.4% (active)
C/C=C(\C)C(=O)N[C@H]1[C@@H](OC(C)=O)C[C@]2(C)C3CC[C@@]4(C)C(CC[C@@H]4C(C)N(C)C)C3CCC2[C@H]1O (stereo not given in full)	70.5%
COc1ccc2oc(=O)cc(-c3c(C#N)c(N)n4nc(N)c(C#N)c4c3C#N)c2c1	96.4%
O=C(O)CS(=O)c1ccc(Cl)cc1 (stereo not given)	86.2%
CC(C)C[C@@H](C(=O)N[C@H](C(=O)OC1CCCC1)c1ccccc1)[C@H](O)C(=O)NO	35.9%
CCCCCn1cnc2c(=S)nc[nH]c21	95%
COc1cc(/C=C2\C(=O)N(CCOc3cc(O)c4c(=O)cc(-c5ccccc5)oc4c3)c3ccccc32)cc(OC)c1O	-9.06% (active)
COc1nc2ccc(C)cc2cc1-c1nc2c(cnn2-c2ccc(Br)cc2)c(=O)[nH]1	23.7%
Cn1c(O)c(N=NC(=O)c2cc(-c3ccccc3)on2)c2ccccc21	80.8%
COc1cc2c(cc1-c1c(C)noc1C)ncc1nc(C3CCC(F)(F)CC3)n(C3CCC(OC(F)F)CC3)c12 (stereo not given)	7.4% (active)
COc1ccc(NC(=O)c2nc(-c3cc(OC)c(OC)c(OC)c3)n(-c3cccc4ccccc34)n2)cc1OC	10%

SMILES	growth
O=S(=O)(NCCNc1nccc(-c2c(-c3ccc(F)c(O)c3)nc3sccn23)n1)c1ccc(F)cc1	12.7%
CC(C)CSc1nc(NN)c(C#N)c(-c2ccccc2)n1	106%
CCC(=O)Sc1ccccc1C(=O)Nc1ccc(Cl)cc1	37.6%
NS(=O)(=O)c1cccc(NC(=O)C(=O)C2C(=O)Nc3ccccc32)c1 (stereo not given)	159%
FC(F)(F)c1ccc(Cn2cc(CSc3nc4ccccc4s3)nn2)cc1	97.9%
Clc1nccc2c(-c3csc(-c4c[nH]c5ccc(Br)cc45)n3)c[nH]c12	9.77% (active)
O=C(Cc1ccc(/C=C/C(=O)c2ncc[nH]2)cc1)Nc1ccc(F)cc1	-17.3% (active)
O=C(CCl)NC1c2ccccc2Oc2ccccc21	78.4%
C=C1C(=O)O[C@H]2[C@H]1CC/C(COC(=O)c1ccc3ccccc3c1)=C\CC[C@@]1(C)O[C@@H]21	-53.5% (active)
CN(C)[C@@H]1C(=O)C(C(=O)NCc2nc3[nH]cnc(=S)c3[nH]2)=C(O)[C@@]2(O)C(=O)C3=C(O)c4c(O)cccc4[C@@](C)(O)[C@H]3C[C@@H]12	4.14% (active)
O=C(Nc1ccc(Br)cc1)c1ccc(Cl)c(Cl)c1	19.4%
C/C(CC(=O)NNc1ccc([N+](=O)[O-])cc1)=N\Nc1ccc([N+](=O)[O-])cc1	28.8%
N#Cc1c(-c2ccccn2)[nH]c(=S)[nH]c1=O	94.9%
CCN1CCN(CC(=O)N2c3cccc4cccc(c34)N(C(=O)CN3CCN(CC)CC3)C2c2cn(-c3ccccc3)nc2-c2cccc([N+](=O)[O-])c2)CC1	-63.9% (active)
c1ccc2[nH]c(SSc3nc4ncncc4[nH]3)nc2c1	17.1%
O=C(Cn1nnc2ccccc21)N/N=C/c1ccccc1F	107%
O=C(CNCCO)Nc1ccc2ncnc(Nc3ccc(OCc4cccc(F)c4)c(Cl)c3)c2c1	86.9%
Nc1n[nH]c2cccc(C#Cc3cccc(NC(=O)c4cc(N5CCOCC5)cc(C(F)(F)F)c4)c3)c12	10.6%
CC(=O)n1cc(/C=C2\N=C(c3ccc(Cl)cc3)N(c3ccc(S(=O)(=O)Nc4nccs4)cc3)C2=O)c2ccccc21	73.3%
N#Cc1cccc(-c2ccc3c(c2)NC(=O)/C3=C\c2ccc[nH]2)c1	64.8%
